Rows were chosen to be rich in hits. Some 10% of all compounds tested hit in one or more screens of this group.
G9a block = qHTS Assay for Inhibitors of Histone Lysine Methyltransferase G9a; G9a H3K9 monomethylation, AlphaScreen, 2 h; Histone-lysine N-methyltransferase EHMT2 (Homo sapiens), Q96KQ7; AID 504332, 2011; Potency, µM (series often up to 102 µM), for the others: top-dose activity, negative = inhibition, most hits filed as inhibitors; 350,000 compounds, 8.8% hits; note: % is set by controls: 0 for no effect and ±100 for the full control effect; nearly all actives have a fitted effect of over 75% in size
Target sequence (Q96KQ7 913-1193 limits assumed): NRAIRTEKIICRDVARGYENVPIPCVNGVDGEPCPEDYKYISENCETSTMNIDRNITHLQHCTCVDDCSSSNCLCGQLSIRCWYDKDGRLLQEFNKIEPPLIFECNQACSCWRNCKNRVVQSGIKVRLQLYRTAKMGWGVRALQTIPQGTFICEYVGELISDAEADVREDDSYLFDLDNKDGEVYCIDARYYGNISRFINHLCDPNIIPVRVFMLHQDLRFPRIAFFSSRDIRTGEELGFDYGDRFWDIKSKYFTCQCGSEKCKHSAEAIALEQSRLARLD
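Readings reflect AlphaScreen signal from monomethyl-H3K9 antibody detection. HMT at 20 nM; substrate b-H3K9 500 nM; cofactor SAM 20 uM; 2 h RT reaction; compounds tested as titrations in qHTS with 15 min preincubation.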
BAZ2B block = qHTS Assay for Inhibitors of BAZ2B; AlphaScreen BAZ2B-H3K14Ac peptide displacement; Bromodomain adjacent to zinc finger domain protein 2B (Homo sapiens), Q9UIF8; Potency, µM (top dose mostly 114 µM), for the others: top-dose activity change, negative = inhibition, hits mostly inhibitors; 360,000 compounds, 4.4% hits; note: % is set by controls: 0 for no effect and ±100 for the full control effect; nearly all actives have a fitted effect of over 60% in size
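Protein-peptide AlphaScreen: BAZ2B 50 nM, b-H3K14Ac 50 nM, 1x PBS pH 7.4 + 0.01% Tween-20. Preincubation 30 min RT; cpd 30 min RT (top 110 uM); beads 20 min RT, light-protected.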
GLS inh = qHTS for Inhibitors of Glutaminase (GLS) | GLS enzymatic activity, qHTS titration | 410,000 compounds, 0.21% hits | Glutaminase kidney isoform, mitochondrial (Homo sapiens), O94925 | Potency, µM (titrated, usually from 45.5 µM), for inactives: at the highest dose activity change, negative = inhibition, actives largely listed as inhibitors; note: % is set by controls: 0 for no effect and ±100 for the full control effect
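hKGA in 45 mM KH2PO4 (pH 8.2), 0.02% Tween-20 with compound, then 1mM L-Glutamine (stock as added) plus glutamate oxidase/HRP/Amplex red coupling mix. Fluorescence read initially and after 30 min at RT; signal change reflects glutamate formation.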
JMJD2A Tudor = qHTS Assay for Inhibitors of JMJD2A-Tudor Domain; Potency, µM (titrated, usually from 114 µM), for inactives: at the top dose activity change, negative = inhibition, hits mostly inhibitors; Lysine-specific demethylase 4A (Homo sapiens), O75164; AID 504339, 2011; AlphaScreen JMJD2A-Tudor / H3K4me3 peptide binding; 390,000 compounds, 4.4% hits; note: % is set by controls: 0 for no effect and ±100 for the full control effect; nearly all actives have a fitted effect of over 50% in size
HP1b chromo inh = HTS for Inhibitors of HP1-beta Chromodomain Interactions with Methylated Histone Tails; AlphaScreen HP1-beta / biotin-H3K9me3 peptide binding; Potency, µM (highest dose often 114 µM), for inactives: at the highest dose activity change, negative = inhibition, hits mostly inhibitors; Chromobox protein homolog 1 (Homo sapiens), P83916; 390,000 compounds, 0.56% hits; note: nearly all actives have a fitted effect of over 70% in size
Target sequence (P83916 whole entry, looked up): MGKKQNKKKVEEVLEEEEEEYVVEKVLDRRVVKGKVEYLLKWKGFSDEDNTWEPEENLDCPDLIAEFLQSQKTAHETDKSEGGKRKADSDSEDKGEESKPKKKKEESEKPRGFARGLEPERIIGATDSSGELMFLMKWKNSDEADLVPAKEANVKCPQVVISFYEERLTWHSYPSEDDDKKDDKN
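Compound inhibition of the preformed complex between 50 nM HP1-beta and 50 nM biotinylated H3K9me3 peptide was read by AlphaScreen. Buffer was PBS pH 7.4 with 0.01% Tween-20. Incubations ran 30 min at room temperature, with 10 ug/mL donor/acceptor beads.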
Active calls of the source: *; u = inconclusive; x = no result given; [ ] = dose if it differs, or a comment. Calls come from the whole dose curve; as a rule, active = well fitted curve in the direction sought with a large enough effect; inconclusive = small, poorly fitted or top-dose-only effect, or another doubt; inactive = no such curve, though single readings can be large; an effect the other way counts as inactive or inconclusive. Potency is the fitted concentration of half-maximal effect.

SMILES | G9a block | BAZ2B block | GLS inh | JMJD2A Tudor | HP1b chromo inh
CC1=CC(C#N)(C#N)C(C#N)(C#N)C(c2ccccc2)N1 (stereo unspecified) | u | 35µM* | x | x | x
O=C(Nc1ccc(Cl)cc1)Nc1ccc2c(c1)N1CCN=C1S2 | 32µM* | -5% | 14% | -12%[57.1 µM] | 21%
Cc1ccc([C@@H]2C[C@H]3[C@@H](CN2S(=O)(=O)c2ccc(Cl)cc2)C(=O)C[C@@H](c2ccccc2F)N3S(=O)(=O)c2ccc(C)cc2)cc1 | x | x | -3% | x | x
Cc1cccc(C)c1NC(=O)NC1(C(=O)NCCCN2CCOCC2)CCCCC1 | 9%[59 µM] | 4% | 19% | -6% | 13%
Cc1ccc(C(=O)NC(=S)Nn2cnnc2)cc1 | 10µM* | -25% | 2% | 0% | -8%
Cc1ccc(-c2cc(C(=O)NCCCN3CCOCC3)no2)cc1 | 3%[12.7 µM] | 8% | 4% | -17% | 24%
Cc1cccn2c(=O)c3cc(C#N)c(=O)n(-c4nnc(SCc5ccccc5F)s4)c3nc12 | 31%[59 µM] | 0% | -6% | 13% | 58%
CCN1CCOC(=O)C1CC(=O)Nc1cc(C)cc(C)c1 (stereo unspecified) | 3.5µM* | -12% | 1% | -15% | 28%
COC(=O)c1c(NC(=O)CCS(=O)(=O)c2ccccc2)sc2c1CCN(C)C2 | u | -17% | 11% | -14% | 27%
OC[C@@H]1CN(Cc2cccs2)C[C@H](n2cnc3c(NCc4ccco4)ncnc32)O1 | x | x | -2% | x | x
O=C(Cn1c(=O)n(-c2ccccc2)c(=O)c2ccc(C(=O)NCc3ccc4c(c3)OCO4)cc21)Nc1ccc(Br)cc1F | 1%[59 µM] | x | -5% | 6% | 35%
CCc1ccc(NC(=O)C(=O)NCC(c2cccnc2)N2CCN(c3ccc(F)cc3)CC2)cc1 (stereo unspecified) | u | 6% | -3% | -16% | 32%
COc1ccc(-c2nc(S(=O)(=O)c3ccccc3)c(N3CCOCC3)o2)cc1 | u | -29% | 0% | 79µM* | -1%
C[C@@H]1O[C@H](C2CCCC2)Cc2[nH]c(=S)[nH]c(=O)c21 | x | x | -5% | x | x
COC(=O)[C@]12CCCCC=C1N(Cc1cccc3ccccc13)C(=O)[C@H](CC(=O)NCCCN1CCCC1=O)C2 | x | x | -2% | x | x
COc1ccccc1Nc1nc(N)nc(CSC(=S)N2CCCCC2C)n1 (stereo unspecified) | 4%[59 µM] | -27% | 8% | -28% | -1%
Cn1c(=O)n(C)c2cc(/C=C3/SC(=O)N(CC(=O)N4CCOCC4)C3=O)ccc21 | -2% | 50µM* | -20% | -2% | 14%
CC(C)n1c(=O)[nH][nH]c1=S | 0.89µM* | 50µM* | u | 8.9µM* | 13µM*
c1csc(-c2nc3ccccc3[nH]2)c1 | u | 0% | -12% | -2%[11.4 µM] | 3%
Nc1cc(S(=O)(=O)N2CCN(S(=O)(=O)c3ccc4c(c3)OCCO4)CC2)ccn1 | x | x | x | -35% | x
C#CCOCCOCCOCCNc1nc(N2CCOCC2)nc(N2CCN(C(=O)[C@H](CCCCN)n3cc([C@@H](N)C(C)CC)nn3)CC2)n1 (stereo partly specified) | u | -37% | 0% | -11% | 36%
Cc1nc([N+](=O)[O-])c(C(=O)OCc2cccc(Br)c2)n1C | 50µM* | -17% | 0% | -16% | 33%
Cc1ccc(NC(=O)CCS(=O)(=O)c2cc(Br)cc3c2N(C(=O)C2CC2)CC3)cc1 | -12%[59 µM] | -9% | -14% | -5% | 24%
C/C(CC(=O)N1CCN(C=O)CC1)=N\NC(=O)c1ccc(Cl)cc1 | -25% | -4% | 0% | 2% | 61%

Screens (PubChem BioAssay)
